Measured values from the supplement of paper PMC10849652.
The full data set covers some 7,900 targets. This sample favours those with a hit. About 0.6% of all pairs of compound and target were hits.

biological target: ZW10 (UniProt O43264); assay: log2 fold change, soluble protein after heating vs DMSO (PISA); higher = thermal stabilisation; K562 cells, 10 uM, 30 min; active = over 0.2 and 3.5 SD of the protein, either way, in both replicates (recomputed)
In short: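 K562 cells at 2×10^6 cells/mL were given 10 μM compound for 30 min. Aliquots then went through 3 min of heating across 48°C-58°C, were pooled, and were extracted in PBS with 0.5% NP-40 at 4°C, and the supernatant after 21,000xg for 90 min was quantified by TMTpro 16plex LC-MS/MS with channel sums equalised. Thermal stability relative to control samples, from duplicates, is given as log2 fold change.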

Sequence of ZW10 (O43264 whole entry, looked up): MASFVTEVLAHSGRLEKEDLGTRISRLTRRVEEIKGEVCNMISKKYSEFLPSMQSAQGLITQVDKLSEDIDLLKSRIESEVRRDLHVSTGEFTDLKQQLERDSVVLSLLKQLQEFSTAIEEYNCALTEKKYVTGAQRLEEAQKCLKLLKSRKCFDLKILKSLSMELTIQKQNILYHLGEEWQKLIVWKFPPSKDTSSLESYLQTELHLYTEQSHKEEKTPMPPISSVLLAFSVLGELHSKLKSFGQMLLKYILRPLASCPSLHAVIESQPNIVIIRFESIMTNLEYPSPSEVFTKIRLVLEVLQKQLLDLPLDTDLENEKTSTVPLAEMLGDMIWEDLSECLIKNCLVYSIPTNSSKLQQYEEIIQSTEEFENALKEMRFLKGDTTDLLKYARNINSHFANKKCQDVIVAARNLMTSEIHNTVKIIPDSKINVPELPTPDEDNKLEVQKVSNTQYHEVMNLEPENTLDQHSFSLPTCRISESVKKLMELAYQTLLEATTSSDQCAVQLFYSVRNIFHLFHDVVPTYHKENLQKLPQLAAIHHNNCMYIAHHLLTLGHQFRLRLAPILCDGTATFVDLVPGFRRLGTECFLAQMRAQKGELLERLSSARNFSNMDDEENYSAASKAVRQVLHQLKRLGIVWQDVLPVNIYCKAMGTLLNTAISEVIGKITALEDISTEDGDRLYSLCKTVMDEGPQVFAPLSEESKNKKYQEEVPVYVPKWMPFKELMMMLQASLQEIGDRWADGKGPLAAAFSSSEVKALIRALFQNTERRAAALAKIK

log2 fold change, inactive:
CON(C)C(=O)N1N=C(c2cc(F)ccc2F)S[C@@]1(CCCN)c1ccccc1 [filanesib] 0.052
CN1CC[C@H](c2c(O)cc(O)c3c(=O)cc(-c4ccccc4Cl)oc23)[C@H](O)C1 [alvocidib] -0.02
NC(=O)c1cnc(N[C@@H]2CCCC[C@@H]2N)nc1Nc1cccc(-n2nccn2)c1 -0.027
Cc1cc(Nc2cc(N3CCN(C)CC3)nc(Sc3ccc(NC(=O)C4CC4)cc3)n2)n[nH]1 [tozasertib] 0.068
CC(C)(O)CC(=O)NCCn1ccc2ncnc(Nc3ccc(Oc4cccc(C(F)(F)F)c4)c(Cl)c3)c21 -0.027
Cc1ncc(-c2ccnc(Nc3ccc(S(C)(=O)=O)cc3)n2)n1C(C)C 0
CN(C)CC(=O)Nc1ccc2[nH]c(=O)c3ccccc3c2c1 0.013
CS(=O)(=O)c1ccc(-c2cnc(N)c(C(=O)Nc3ccccc3)n2)cc1 0.027
Cn1cc(-c2ccc3nnc(C(F)(F)c4ccc5ncccc5c4)n3n2)cn1 -0.069
c1cn2cc(-c3ccc4cn[nH]c4c3)nc(Nc3ccc(N4CCOCC4)cc3)c2n1 [entospletinib] 0.063
CC1=C(C(=O)Nc2cc3cn[nH]c3cc2F)C(c2ccc(C(F)(F)F)cc2)CC(=O)N1 (stereo unspecified) -0.033
CNc1nc(-c2ccc3c(N)n[nH]c3c2)cc(N2C[C@@H](C(=O)NC3CCCCC3)CC[C@H]2C)n1 0.009
C#Cc1cccc(Nc2ncnc3cc(OCCOC)c(OCCOC)cc23)c1 [erlotinib] 0.016
CN1CCN(c2nc(C3=C(c4c[nH]c5ccccc45)C(=O)NC3=O)c3ccccc3n2)CC1 [sotrastaurin] -0.089
Cc1ccc(Sc2cncc3sc(C(N)=O)cc23)cc1 0.018
Cc1cc(Nc2cc(CN3CCOCC3)c3nc(C)c(Cc4ccc(Cl)cc4F)n3n2)n[nH]1 [gandotinib] -0.108
Cc1cc(SCc2sc(-c3ccc(C(F)(F)F)cc3)nc2C)ccc1OCC(=O)O 0.088
Cc1ccc(NC(=O)c2ccc(CN3CC[C@H](N(C)C)C3)c(C(F)(F)F)c2)cc1Nc1nccc(-c2cncnc2)n1 [bafetinib] 0.003
C[C@@H](Oc1cc(-c2cnn(C3CCNCC3)c2)cnc1N)c1c(Cl)ccc(F)c1Cl [crizotinib] -0.137
CC(C)(C)Cn1c(N)nc2ccc(-c3[nH]c(C(C)(C)C)nc3-c3ccc(F)cc3)nc21 [ralimetinib] 0.032
O=C1c2ccccc2-c2n[nH]c3cccc1c23 -0.031
CCCS(=O)(=O)Nc1ccc(F)c(C(=O)c2c[nH]c3ncc(Cl)cc23)c1F 0.053
FC(F)(F)c1ccc(/C=C/c2nc(COc3ccc(CCCCn4ccnn4)cc3)co2)cc1 [mubritinib] 0.028
CCCS(=O)(=O)Nc1ccc(F)c(C(=O)c2c[nH]c3ncc(-c4ccc(Cl)cc4)cc23)c1F [vemurafenib] 0.025
O=C(CCCCCCNC(=O)c1cnc(N(c2ccccc2)c2ccccc2Cl)nc1)NO [citarinostat] 0.033
NC1(Cc2ccc(Cl)cc2)CCN(c2ncnc3[nH]ccc23)CC1 -0.062
COC(=O)[C@H](CCSC)NC(=O)c1ccc(NC[C@@H](N)CS)cc1-c1ccccc1 -0.079
CS(=O)(=O)N1CCN(Cc2cc3nc(-c4cccc5[nH]ncc45)nc(N4CCOCC4)c3s2)CC1 [pictilisib] 0.005
CCn1c(C(=O)N(C2CC2)C2CC2)cc2c3c(ncn3C)c(Nc3cc(C)n(C)n3)nc21 -0.06
O=C(CCCCCCC(=O)Nc1ccccc1)NO [vorinostat] 0.085
CC(C)N(C[C@H]1O[C@@H](n2cnc3c(N)ncnc32)[C@H](O)[C@@H]1O)[C@H]1C[C@@H](CCc2nc3cc(C(C)(C)C)ccc3[nH]2)C1 [pinometostat] 0.152
